Most compounds without a hit are left out; they make up all but 4.1% or so of the library.
tim23-1 inh: growth inhibitors of tim23-1 mutant yeast; S. cerevisiae tim23-1 growth, BacTiter-Glo luminescence, 24 h; 1.3% of 330,000 active; inhibition, % at 20 µM;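 active = growth inhibition of the mutant yeast at or above 50%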;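 note: temperature-sensitive mutant grown at 25 °C; plate controls were DMSO-treated mutant yeast for no effect and medium wells lacking yeast for full effect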
NALP1 yeast inh: blocks the NALP1 inflammasome reconstituted in yeast. 0.61% of 280,000 active. S. cerevisiae NALP1/ASC/caspase-1 growth, X-gal OD620, 72 h. inhibition, % at 10 µM; in the data active = inhibition mostly above about 24%, no sharp cut-off; inactive = mostly below about 32%
TIM10 inh: growth inhibitors of TIM10 yeast strain; S. cerevisiae TIM10 strain growth, BacTiter-Glo luminescence, 24 h; 1.4% of 330,000 active; AID 463195; inhibition, % at 10 µM;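 active = inhibition of 40% or more at the single tested concentration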;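 note: wild-type TIM10 isogenic control strain grown at permissive 25 °C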
tim10-1 inh: tim10-1 yeast growth inhibition; 2.2% of 330,000 active; AID 463190; inhibition, % at 20 µM; S. cerevisiae tim10-1 ts strain growth, BacTiter-Glo, 24 h;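 active = inhibition of at least 40%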;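 note: mutant grown at 25 °C; 0% = DMSO wells with yeast and 100% = wells holding no yeast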
NALP3 yeast inh: NALP3 inhibition in yeast; Yeast reconstituted NLRP3/ASC/caspase-1, beta-gal luminescence, 24 h; inhibition, % at 10 µM; 0.39% of 330,000 active;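 active = inhibition of 50% or more; inactive = inhibition below 50%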;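 note: plate controls were induced DMSO wells for no effect and uninduced yeast grown without galactose for full effect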
tim10 confirm: confirmation of TIM10 yeast growth inhibitors | shares compounds with TIM10 inh | S. cerevisiae tim10 strain growth, BacTiter-Glo luminescence, 24 h | inhibition, % at 10 µM | 63% of 4,600 active | AID 463215;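 active = inhibition of yeast growth at or above a set limit in either of two replicates at 10 µM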;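 note: this counterscreen used the strain with wild-type TIM10; 0% = yeast with DMSO and 100% = medium wells lacking yeast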
tim23-1 conf: tim23-1 yeast growth inhibition, confirmed | 83% of 4,400 active | shares compounds with tim23-1 inh | inhibition, % at 20 µM | S. cerevisiae tim23-1 growth, BacTiter-Glo luminescence, 24 h;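 active = inhibition above about 39% in either of two replicate wells at 20 µM, limit read from the data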;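 note: temperature-sensitive tim23-1 mutant grown at 25 °C; 0% = DMSO wells with yeast and 100% = medium wells without yeast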
An asterisk follows results filed as active.

What do the screens show for `O=C(NC(=S)NCc1ccccc1Cl)c1cccs1`?
tim23-1 inh: 67*; TIM10 inh: 46*; tim10-1 inh: 16; NALP3 yeast inh: 16; tim10 confirm: 51*; tim23-1 conf: 52*

How did Cc1ccc(C(C)NC(=O)C2CCCC2)c(C)c1 (stereo unspecified) do in these assays?
tim23-1 inh: 5; NALP1 yeast inh: 12; TIM10 inh: -10; tim10-1 inh: 4; NALP3 yeast inh: 7

How did Cc1ccccc1-c1noc(-c2ccc(O)cc2)n1 do in these assays?
tim23-1 inh: 88*; NALP1 yeast inh: 29; TIM10 inh: 48*; tim10-1 inh: 31; NALP3 yeast inh: 21; tim10 confirm: 62*; tim23-1 conf: 73*

How did Cc1cccc(-n2cc(C(=O)O)c(=O)cc2C)c1 do in these assays?
tim23-1 inh: 8; NALP1 yeast inh: -14; TIM10 inh: 0; tim10-1 inh: 8; NALP3 yeast inh: 14

What do the screens show for `N#C/C(=C\N1CCCCC1)S(=O)(=O)c1ccc(Cl)cc1`?
tim23-1 inh: -4; TIM10 inh: -8; tim10-1 inh: 8; NALP3 yeast inh: 8

Results for CCOCC(=O)Nc1cc(C(=O)Nc2ccccc2)ccc1Cl ?
tim23-1 inh: 60*; NALP1 yeast inh: 4; TIM10 inh: 54*; tim10-1 inh: 19; NALP3 yeast inh: 6; tim10 confirm: 45*; tim23-1 conf: 67*

What do the screens show for `Cc1ccc(O)c(CNc2cccc(C)n2)c1`?
tim23-1 inh: 0; NALP1 yeast inh: 32; TIM10 inh: -3; tim10-1 inh: -12; NALP3 yeast inh: 45

How did CC(=O)c1ccc(NC(=O)CN2CCCC2)cc1 do in these assays?
tim23-1 inh: 6; NALP1 yeast inh: 4; TIM10 inh: -10; tim10-1 inh: 4; NALP3 yeast inh: 10

How did CCn1c(C)c(C)c2cc(C(=O)Nc3cccc(Cl)c3)ccc21 do in these assays?
tim23-1 inh: 52*; NALP1 yeast inh: -7; TIM10 inh: 41*; tim10-1 inh: 20; NALP3 yeast inh: 22; tim10 confirm: 51*; tim23-1 conf: 57*

Results for Cc1ccc(Cl)cc1NC(=O)COC(=O)C1CCCC1 ?
tim23-1 inh: 14; NALP1 yeast inh: 8; TIM10 inh: -3; tim10-1 inh: 12; NALP3 yeast inh: -2

What do the screens show for `COc1ccc(Nc2ccc3c(c2)=NC2(CCCCC2)[N+]=3[O-])cc1`?
tim23-1 inh: 36; NALP1 yeast inh: 40*; TIM10 inh: 47*; tim10-1 inh: 37; NALP3 yeast inh: 23; tim10 confirm: 4

How did O=C(NCCc1cnn(-c2ccccc2)c1)c1cc(COc2c(F)cccc2F)on1 do in these assays?
tim23-1 inh: 52*; NALP1 yeast inh: 1; TIM10 inh: 68*; tim10-1 inh: 29; NALP3 yeast inh: 34; tim10 confirm: 53*; tim23-1 conf: 68*

Results for Oc1cccc(Nc2nc(-c3ccccc3)nc3ccccc23)c1 ?
tim23-1 inh: 82*; NALP1 yeast inh: 17; TIM10 inh: 59*; tim10-1 inh: 21; NALP3 yeast inh: 17; tim10 confirm: 56*; tim23-1 conf: 54*

Results for CCOc1ccc(NC(=O)COC(=O)CC2CC3CCC2C3)cc1 (stereo unspecified) ?
tim23-1 inh: 59*; TIM10 inh: 44*; tim10-1 inh: 4; NALP3 yeast inh: 19; tim10 confirm: 40*; tim23-1 conf: 54*

How did O=[N+]([O-])c1cc(C(F)(F)F)ccc1NCCNC(=S)Nc1ccc(Cl)cc1 do in these assays?
tim23-1 inh: 81*; NALP1 yeast inh: 6; TIM10 inh: 56*; tim10-1 inh: -32; NALP3 yeast inh: 38; tim10 confirm: 50*; tim23-1 conf: -15

What do the screens show for `CCOc1ccccc1/C=c1\sc2ncnn2c1=O`?
tim23-1 inh: 60*; NALP1 yeast inh: -16; TIM10 inh: 43*; tim10-1 inh: 38; NALP3 yeast inh: 24; tim10 confirm: 32*; tim23-1 conf: 74*

Results for CC1CN(S(=O)(=O)c2cccs2)CC(C)O1 (stereo unspecified) ?
tim23-1 inh: -12; NALP1 yeast inh: 11; TIM10 inh: 0; tim10-1 inh: -9; NALP3 yeast inh: -21

How did O=C(Cn1cnc(S(=O)(=O)N2CCOCC2)c1)Nc1ccc(OC(F)(F)F)cc1 do in these assays?
tim23-1 inh: 10; NALP1 yeast inh: -17; TIM10 inh: -1; tim10-1 inh: -5; NALP3 yeast inh: 27

Results for Cn1c(/C(C#N)=C/c2ccncc2)nc2ccccc21 ?
tim23-1 inh: 68*; NALP1 yeast inh: 6; TIM10 inh: 46*; tim10-1 inh: 35; NALP3 yeast inh: -14; tim10 confirm: 19; tim23-1 conf: 63*

What do the screens show for `CC(C)(C)c1ccc(C(=O)NCCC(=O)Nc2ccc3c(c2)OCCO3)cc1`?
tim23-1 inh: 7; TIM10 inh: -6; tim10-1 inh: -5; NALP3 yeast inh: 24

What do the screens show for `O=Nc1ccc(NOC(=O)c2ccccc2Br)cc1`?
tim23-1 inh: 57*; NALP1 yeast inh: 24; TIM10 inh: 61*; tim10-1 inh: 20; NALP3 yeast inh: 27; tim10 confirm: 60*; tim23-1 conf: 73*

What do the screens show for `O=C1CC(N2CCN(c3nc4ccccc4s3)CC2)C(=O)N1Cc1cccs1` (stereo unspecified)?
tim23-1 inh: 26; NALP1 yeast inh: 4; TIM10 inh: 28; tim10-1 inh: 9; NALP3 yeast inh: 17

What do the screens show for `Cc1ccnc2c1ccc1c(C)ccnc12`?
tim23-1 inh: 71*; TIM10 inh: 50*; tim10-1 inh: 35; NALP3 yeast inh: 35; tim10 confirm: -28; tim23-1 conf: 60*

How did Cc1cccc(-n2c(O)c(C=Nc3cccc(O)c3)c3ccccc3c2=O)n1 do in these assays?
tim23-1 inh: 16; NALP1 yeast inh: -17; TIM10 inh: 10; tim10-1 inh: -5; NALP3 yeast inh: -12

Results for N/C(Cc1ccc(Cl)cc1)=N\OC(=O)Cc1ccc([N+](=O)[O-])cc1 ?
tim23-1 inh: 55*; NALP1 yeast inh: 29; TIM10 inh: 77*; tim10-1 inh: 38; NALP3 yeast inh: 39; tim10 confirm: -6; tim23-1 conf: 72*

Results for Cc1ccsc1/C=N/NC(=O)c1ccc2c(c1)OCCO2 ?
tim23-1 inh: 56*; NALP1 yeast inh: 0; TIM10 inh: 49*; tim10-1 inh: 30; NALP3 yeast inh: 30; tim10 confirm: 52*; tim23-1 conf: 72*

What do the screens show for `Cc1ccc(C(=O)N2CCC3(CC2)NCCc2[nH]cnc23)cc1C`?
tim23-1 inh: -17; NALP1 yeast inh: 4; TIM10 inh: -3; tim10-1 inh: -12; NALP3 yeast inh: 10

What do the screens show for `Cc1ccc(N=CC2=C(O)CC(C)(C)CC2=O)nc1`?
tim23-1 inh: 1; NALP1 yeast inh: -3; TIM10 inh: -3; tim10-1 inh: 8; NALP3 yeast inh: 10

Bioassay records from PubChem.
